Screening data as filed in PubChem.
This is a sample that favours compounds with a hit; in the whole collection about 10% have one here.
G9a inh = qHTS Assay for Inhibitors of Histone Lysine Methyltransferase G9a | G9a H3K9 monomethylation, AlphaScreen, 2 h | Potency, µM (series often up to 102 µM), most hits filed as inhibitors | actives 8.8% (n = 350,000); also: nearly all actives have a fitted effect of over 75% in size
Target sequence (Q96KQ7 913-1193 limits assumed): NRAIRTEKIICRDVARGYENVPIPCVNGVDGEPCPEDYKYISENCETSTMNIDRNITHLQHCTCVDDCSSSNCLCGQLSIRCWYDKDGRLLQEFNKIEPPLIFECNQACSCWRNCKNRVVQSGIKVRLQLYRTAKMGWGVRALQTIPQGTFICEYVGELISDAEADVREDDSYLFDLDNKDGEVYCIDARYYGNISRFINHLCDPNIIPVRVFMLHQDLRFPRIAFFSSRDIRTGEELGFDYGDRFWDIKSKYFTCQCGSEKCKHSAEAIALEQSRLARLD
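Step 1: enzyme (final 20 nM) with compound, 15 min RT. Step 2: substrate peptide 500 nM and SAM 20 uM, 2 h RT. Step 3: anti-H3K9me1 antibody and AlphaScreen beads, 10 min, then plate read.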
CtBP-E1A blk = qHTS Assay for Inhibitors of the CtBP/E1A Interaction | AlphaScreen GST-E1A/His-CtBP binding, 1536-well; stronger effect = lower value | activity change, % (concentration not given with the values) | actives 0.49% (n = 340,000) | AID 651724, 2012; in the data active = activity change below about -65%; inconclusive = mostly about -30% to -63%
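GST-E1A and His-tagged CtBP (125 nM each as 5X stock) were preincubated with pin-transferred compound for 2 h at 37 °C in the dark, then glutathione donor and nickel acceptor beads were added for 1 h before AlphaScreen reading.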
Six1-Eya2 inh = qHTS Assay for Inhibitors of the Six1/Eya2 Interaction; Homeobox protein SIX1 (Homo sapiens) + Protein phosphatase EYA2 (Homo sapiens), …; AlphaScreen GST-Six1/His-Eya2 binding, biochemical; stronger effect = lower value; activity change, % (no concentration beside the values); actives 0.56% (n = 360,000); AID 651725, 2012; in the data active = activity change below about -65%; inconclusive = mostly about -30% to -63%
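Compounds are tested against tagged Six1 and Eya2 proteins bridged by glutathione donor and nickel acceptor beads; after a one-hour incubation at 37 °C without light, AlphaScreen emission is recorded.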
BAZ2B block = qHTS Assay for Inhibitors of BAZ2B; actives 4.4% (n = 360,000); Potency, µM (titrated, usually from 114 µM), hits mostly inhibitors; Bromodomain adjacent to zinc finger domain protein 2B (Homo sapiens), Q9UIF8; AID 504333, 2011; AlphaScreen BAZ2B-H3K14Ac peptide displacement; also: nearly all actives have a fitted effect of over 60% in size
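Multi-concentration screen (max 110 uM) measuring displacement of acetylated histone H3 peptide from BAZ2B by AlphaScreen, using 50 nM protein, 50 nM peptide and 10 ug/mL streptavidin donor plus Ni-chelate acceptor beads.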
HP1b chromo inh = HTS for Inhibitors of HP1-beta Chromodomain Interactions with Methylated Histone Tails | Chromobox protein homolog 1 (Homo sapiens), P83916 | AlphaScreen HP1-beta / biotin-H3K9me3 peptide binding | Potency, µM (top dose mostly 114 µM), actives largely listed as inhibitors | actives 0.56% (n = 390,000); also: nearly all actives have a fitted effect of over 70% in size
Target sequence (P83916 whole entry, looked up): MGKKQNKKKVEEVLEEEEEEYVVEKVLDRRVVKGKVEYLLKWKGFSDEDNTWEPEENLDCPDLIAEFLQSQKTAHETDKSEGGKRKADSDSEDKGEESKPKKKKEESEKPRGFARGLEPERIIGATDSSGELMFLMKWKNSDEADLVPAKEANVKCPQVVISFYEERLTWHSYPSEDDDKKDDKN
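HP1-beta protein (50 nM final) preincubated 30 min at room temperature with biotinylated H3(1-18)K9me3 peptide (50 nM) in PBS pH 7.4, 0.01% Tween-20, then compound added for 30 min. AlphaScreen streptavidin donor/nickel chelate acceptor beads (10 ug/mL final), 30 min dark, luminescence read.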
JMJD2A Tudor = qHTS Assay for Inhibitors of JMJD2A-Tudor Domain; Lysine-specific demethylase 4A (Homo sapiens), O75164; AlphaScreen JMJD2A-Tudor / H3K4me3 peptide binding; Potency, µM (series often up to 114 µM), usual class: inhibitors; actives 4.4% (n = 390,000); AID 504339, 2011; also: nearly all actives have a fitted effect of over 50% in size
A number is an active result; 0 = inactive; ? = inconclusive; - = no result shown; [ ] = dose if it differs, or a comment. Unless noted, calls follow the shape of the dose curve; as a rule, active = well fitted inhibition curve with a large enough effect; inconclusive = small, poorly fitted or top-dose-only effect; inactive = no such curve, though single readings can be large or run the other way.

SMILES	G9a inh	CtBP-E1A blk	Six1-Eya2 inh	BAZ2B block	HP1b chromo inh	JMJD2A Tudor
CC(=O)c1cccc(NC(=O)CSc2ccc(-c3ccco3)nn2)c1	32µM	0	0	0	0	?
C[C@H](CO)N1C[C@H](C)[C@H](CN(C)C(=O)Cc2ccncc2)Oc2ncc(Br)cc2C1=O	-	0	0	-	-	-
COc1cc(NCCCCCCCN)c2ncccc2c1	0	?	0	?	0	?
Cc1ccc(S(=O)(=O)SC/C=C/CSS(=O)(=O)c2ccc(C)cc2)cc1	-	0	0	-	?	3.16µM
O=C(O)c1ccc(CNC(=O)c2ccc(S(=O)(=O)N3CCCCC3)cc2)cc1	0[12.7 µM]	0	0	0	0	0
O=C(NCc1ccco1)c1cc2cc(Br)ccc2o1	8.91µM	0	0	?	?	?
CCOC(=O)C1=C(C)Nc2nnnn2C1c1ccccc1Cl (configuration not stated)	0	0	0	0	0	0
CCN(CC)C(=O)c1cccc(-c2csc(C(NC(C)=O)c3ccc(F)c(F)c3)n2)c1 (configuration not stated)	-	0	0	-	-	-
CN1CCCN(Cc2cccc3ccccc23)CC1	-	-	0	56.2µM	?	25.1µM
Cn1c(=O)c2[nH]c(N=NNc3ccccc3F)nc2n(C)c1=O	1.8µM	0	0	20µM	20µM	7.9µM
COc1ccc(CCC(=O)O)c(C(CC(=O)O)C(=O)O)c1OS(=O)(=O)c1ccc(C)cc1 (configuration not stated)	-	0	0	-	-	-
CC(C)=CCc1c(-c2ccc(O)cc2O)oc2c3c(cc(O)c2c1=O)OC(C)(C)C=C3	-	0	0	-	0	?
COc1ccc2c(c1C)CCC(C)(C#N)C2=O (configuration not stated)	-	0	0	-	0	0
CCOC(=O)c1c(-c2ccc(C)o2)csc1NC(=O)CN1CCC(C(N)=O)CC1	45µM	0	0	?	?	0
O=C(N/N=C/c1cc([N+](=O)[O-])ccc1Cl)c1cc(-c2ccccc2)nc2ccccc12	0[12.7 µM]	0	0	0	0	0
COCCn1c(SCC(=O)Nc2sccc2C(N)=O)nc2cc(Cl)ccc2c1=O	44.7µM	0	?	0	0	0
CN1CCN(c2ccc(NC(=O)c3ccc4c(c3)OCCO4)cc2)CC1	44.7µM	0	0	0	0	0
CCOC(=O)/C(C#N)=N/Nc1c(C)n(C)n(-c2ccccc2)c1=O	18µM	0	0	79µM	0	0
COc1ccc(C2CC(=O)c3cc(-c4nc(-c5cccc(Cl)c5)cs4)c(=O)[nH]c3C2)cc1OC (configuration not stated)	0	-	-	0	0	0
C/C=C/Cn1c(Br)nc2c1c(=O)[nH]c(=O)n2C	0	0	0	0	0	0
Cc1nc(N2CCCC2)ncc1C(=O)N1CCN(c2ccc(Cl)cc2)CC1	0	-	-	79µM	0	0
CC(C)c1nc2ccc(C(=O)NCc3ccc(F)cc3)cc2o1	0	-	-	0	0	0
CCOc1ccccc1CNC(=O)c1cc2occc2n1C	25.1µM	0	0	44.7µM	?	0
Cc1cc2c(s1)c1cnn(Cc3c(F)ccc(Cl)c3F)c(=O)c1n2C	-	-	-	-	-	0
CN1CCC(N(C)CC(O)c2ccccc2)CC1 (configuration not stated)	8.91µM	0	0	50.1µM	0	3.55µM
SMILES	G9a inh	CtBP-E1A blk	Six1-Eya2 inh	BAZ2B block	HP1b chromo inh	JMJD2A Tudor
CC1CCN(S(=O)(=O)c2ccc3c(c2)N(C)C(=O)CC(=O)N3C)CC1	28µM	0	0	0	0	0
O=C(N/N=C/c1cc(Br)ccc1O)c1ccncc1	0[12.7 µM]	-94	-93	20µM	0	28µM
COc1ccc(N(C(=O)c2cccc(C)c2)S(=O)(=O)c2ccc(C)cc2)cc1	0	-	-	0	0	0
COc1ccccc1NC(=O)N[C@@H](Cc1c[nH]c2ccccc12)C(=O)NN	0	0	0	?	0	?
Cc1ccc(S(=O)(=O)N(C)/N=C2/C(=O)N(CC(=O)O)c3ccccc32)cc1	14µM	0	0	0	0	?
CN(C)N=Nc1ccc(-c2cn(Cc3ccccc3)cn2)cc1	-	0	0	45µM	0	?
Cc1ccc(C(C(=O)NCC2CCCO2)N(Cc2ccccc2)C(=O)c2ccc(-c3ccccc3)[nH]2)o1 (configuration not stated)	0	?	0	40µM	0	?
COc1ccc(C(=O)NNC(=O)CCC(=O)NNC(=O)c2ccc(OC)cc2)cc1	7.9µM	0	0	50µM	0	0
COc1ccccc1NC(=O)c1ccc2ccccc2c1	-	-	-	-	-	0
N#Cc1c2n(c(=S)n(-c3ccccn3)c1=O)CCCCC2	22.4µM	0	0	0	0	0
C=CCn1c(SCC(=O)c2ccc(NS(=O)(=O)c3ccccc3)cc2)nnc1-c1cccs1	?	0	0	0	0	32µM
CCc1nnc(NC(=O)c2cccc(S(=O)(=O)N3CC(c4ccccc4)CC3=O)c2)s1 (configuration not stated)	0	0	0	0	0	0
CCN(CC)CCOc1c(C)cccc1Cl	0	0	0	79µM	0	0
O=C(NCNC(=O)c1ccccc1)c1ccccc1	0	0	0	0	0	0
COc1ccc(N=C2NN=C(c3ccc4c(c3)OCCO4)CS2)cc1	44.7µM	0	0	?	?	?
COc1cc(/C=C2\SC(=S)N(CC(=O)Nc3ccccn3)C2=O)cc(OC)c1OC	?	0	0	?	0	?
Cc1cc(C)c(OCCCCCn2ccnc2)c(C)c1	0	-	0	?	0	0
